# Measured values reported in the supplement of paper PMC10941209.
# Values without a mark were called inactive.
# Test system: Toxoplasma gondii RH 2F1 tachyzoites (intracellular in HFF)
# Experiment: parasite survival relative to DMSO control; higher = less antiparasitic activity, active = 20 or less
# Conditions: 1 µM; 72 h
# Protocol: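 Primary single-dose screen of the MMV Pandemic Response Box at 1 uM against T. gondii RH-2F1 (beta-galactosidase) tachyzoites in HFF cells, 72 h at 37 C. Parasite growth read by CPRG absorbance at 570 nm and normalised to DMSO-treated infected controls (% survival); pyrimethamine was the reference drug. The paper calls at least 80% inhibition a hit.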
row,Structure (SMILES),parasite survival
1,CCCCc1ccc(-c2cc(C(=O)O)cc(-c3ccc(Cl)cc3)n2)cc1,40.8%
2,CC(C)(C)NC(=O)N[C@H](C(=O)N1C[C@H]2[C@@H]([C@H]1C(=O)NC(CC1CCC1)C(=O)C(N)=O)C2(C)C)C(C)(C)C (stereo not given in full),48.5%
3,CC(=O)Nc1cc(NS(=O)(=O)c2ccc(Cl)cc2)cc2c(Cl)[nH]nc12,52%
4,Cc1[nH]c2ccccc2c1CC(=O)N[C@@H](Cc1ccccc1)C(=O)N(C)c1ccccc1,83.1%
5,Nc1nc(=O)[nH]cc1F,51.9%
6,Nc1nnc(-c2ccc(Cl)cc2)s1,59.9%
7,O=c1ccc2ncc(=O)n3c2n1CC3CN1CCC(NCc2cc3c(cn2)OCCC3)CC1 (stereo not given),44.7%
8,Fc1ccc(-c2nc(-c3c[nH]c4ccc(Br)cc34)[nH]c2-c2ccc(F)cc2)cc1,36.6%
9,O=C(Cn1cnc2ccccc2c1=O)Nc1ccccc1,57.7%
10,COc1c(NC(=O)[C@H]2CC[C@@H](COc3ccc([N+](=O)[O-])cc3)CC2)c(F)cc2c(=O)c(C(=O)O)cn(C3CC3)c12,47.7%
11,CC[C@@H](CO)NCCN[C@@H](CC)CO,55.4%
12,C=CCc1cc(Cc2cnc(N)nc2N)cc(OC)c1O,29.8%
13,Cc1cc(CCCOc2c(C)cc(-c3noc(C(F)(F)F)n3)cc2C)on1,67.2%
14,Clc1cc2nc(C3CCNCC3)n(Cc3ccc(CNCCc4c[nH]cn4)cc3)c2cc1Cl,66.5%
15,CN1C(=O)C(c2ccccc2)C(=O)N(c2ccccc2)c2cc(C(F)(F)F)ccc21 (stereo not given),79.5%
16,NCC(=O)Nc1ccc(-n2nc(C(F)(F)F)cc2-c2ccc3c(ccc4ccccc43)c2)cc1,13.7% (active)
17,CC(C)CCN1C(=O)C(C2=NS(=O)(=O)c3cc(NS(C)(=O)=O)ccc3N2)=C(O)[C@@H]2[C@H]3CC[C@H](C3)[C@@H]21,72.3%
18,O=C(Nc1ccc(N2CCN(C(=O)c3ccccc3)CC2)cc1)c1ccc2c(c1)OCO2,46.9%
19,CC#C[C@]1(O)CC[C@H]2[C@@H]3CCC4=CC(=O)CCC4=C3[C@@H](c3ccc(N(C)C)cc3)C[C@@]21C,45.7%
20,OB1OCc2c1ccc(Cl)c2F,77.1%

row,Structure (SMILES),parasite survival
1,C[C@@H](NC(=O)c1ccccc1-c1ccccc1)B(O)O,43.9%
2,CC(C)N(c1cc(-c2ccccc2)sc1C(=O)O)C(=O)[C@H]1CC[C@H](C)CC1,65%
3,Cc1cc(CCOc2c(C)cc(-c3nnn(C)n3)cc2C)on1,65.1%
4,COc1ccc(NC(=O)c2cc3ccccn3n2)cc1,44.5%
5,O=C(Nc1ccc(F)cc1)c1nn(-c2ccccc2)c(=O)cc1Cl,42.6%
6,CN(C(=O)C1(c2ccc(Cl)cc2)CCC1)c1ccccc1,83.6%
7,N[C@H]1CCC[C@H]1C(=O)O,78.4%
8,CC1(C)[C@H](C(=O)O)N2C(=O)C[C@H]2S1(=O)=O,35.7%
9,CC(C)=CCC/C(C)=C/CNCCNC1C2CC3CC(C2)CC1C3 (stereo not given),8.85% (active)
10,CN(C/C=C/C#CC(C)(C)C)Cc1cccc2ccccc12,41.6%
11,COc1nc2ccc(Br)cc2cc1[C@@H](c1ccccc1)[C@@](O)(CCN(C)C)c1cccc2ccccc12,14% (active)
12,O=C(O)c1cc(-c2ccc(Br)cc2)nc2ccc(Cl)cc12,72.8%
13,O=C(/C=C\n1cnc(-c2cc(C(F)(F)F)cc(C(F)(F)F)c2)n1)NNc1ccccn1,4.89% (active)
14,O=C(Nc1nnc(-c2ccccc2)o1)c1ccc(F)cc1,52.8%
15,Cc1cc(NS(=O)(=O)c2ccc(-c3ccc(F)cc3F)cc2)no1,55%
16,CC(Cc1ccccc1)C(=O)Nc1ccc(Cl)cc1C(=O)O (stereo not given),42%
17,Cc1ccc(S(=O)(=O)Nc2cccc3cccnc23)cc1,4.22% (active)
18,CCc1nc(N)nc(N)c1C#CCc1ccccc1,5.77% (active)
19,NNC(=O)c1ccncc1,63.2%
20,CC1(C)Cc2c(C#N)c(SCCc3ccccc3)nc(N3CCOCC3)c2CO1,39.6%
